Consider 8 compounds from PubChem BioAssay (NCI).

Among the test systems are NCI-H23 lung; NCI-H226 lung; NCI-H322M lung; HOP-62 NSCLC; NCI-H460 lung; HOP-92 NSCLC; NCI-H522 lung; A549/ATCC NSCLC; 786-0 renal; COLO 205 colon; DU-145 prostate; K-562 leukemia; MALME-3M melanoma; MDA-MB-231 breast; SF-268 CNS; SF-295 CNS; SF-539 CNS; UACC-257 melanoma; M14 melanoma; RXF 393 renal.
Assay in all cases: NCI-60 one-dose screen, 48 h (100 = growth as untreated, 0 = no growth, -100 = all killed)
What all share (conditions): 10 µM unless noted

The panel holds about 83,000 compounds, 20% with a hit somewhere; the sample as a whole holds those more often.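 Step 1: grow cells in 96-well plates. Step 2: add test compound at a single concentration. Step 3: incubate 48 h. Step 4: record percent growth.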 Unmarked numbers belong to inactive results. The source made the active and inactive calls. How the source made its calls: active means growth percent below 10; inactive means the rest.

For the compound `CN1CCN(CCCOc2ccc3ncnc(Nc4ccc(Oc5cccc(C(F)(F)F)c5)c(Cl)c4)c3c2)CC1`, the growth in the test with NCI-H23 lung is 44.4%; in the test on NCI-H226 lung it was 85.6%; in the test with NCI-H322M lung it was 11.3%; in the test with HOP-62 NSCLC it was 1.07% (active); with NCI-H460 lung, -66.9% (active); with HOP-92 NSCLC it was 29.4%. For the same compound, the growth was -3.31% (active) with NCI-H522 lung; 21.5% in the test on A549/ATCC NSCLC; -81% (active) in the test on 786-0 renal; -51.8% (active) in the test with COLO 205 colon; -8.56% (active) with DU-145 prostate; -13.1% (active) in the test on K-562 leukemia. Also, the growth was -90.2% (active) in the test with MALME-3M melanoma; -74.6% (active) in the test on MDA-MB-231 breast; 28.1% in the test on SF-268 CNS; -64.7% (active) in the test with SF-295 CNS; -89.3% (active) in the test with SF-539 CNS; -53.5% (active) in the test on UACC-257 melanoma. Besides, in the test on M14 melanoma, the growth is -62.8% (active).

Turning to `Nc1nc(SN=Nc2ccc(S(N)(=O)=O)cc2)c2[nH]cnc2n1`, the growth was 8.88% (active) with NCI-H23 lung; 37.3% in the test with NCI-H226 lung; 56.4% in the test on NCI-H322M lung; 19.8% with HOP-62 NSCLC; 4.68% (active) with NCI-H460 lung; -6.95% (active) in the test with HOP-92 NSCLC. Also, the growth in the test with NCI-H522 lung was -9.91% (active); with A549/ATCC NSCLC, 24.1%; in the test with 786-0 renal, 15.7%; in the test with COLO 205 colon it was -30.6% (active); in the test with DU-145 prostate, 15%; with MALME-3M melanoma it was 24.6%. The growth is 16.9% in the test with MDA-MB-231 breast; -6.34% (active) in the test with RXF 393 renal; 19.8% with SF-268 CNS; 12.6% with SF-295 CNS; 14.9% in the test on SF-539 CNS; 8.28% (active) in the test with UACC-257 melanoma. In addition, the growth with M14 melanoma is 11.1%.

Turning to `CCOC(=O)C1CC(=O)c2cc(OC)c(OC)cc2C1` (configuration not stated), the growth with NCI-H23 lung was 101%; in the test on NCI-H226 lung it was 92.6%; in the test on NCI-H322M lung it was 123%; in the test on HOP-62 NSCLC, 96%; with NCI-H460 lung, 110%; with HOP-92 NSCLC, 84%. The growth in the test on NCI-H522 lung was 84.9%; in the test with A549/ATCC NSCLC, 100%; in the test with 786-0 renal, 96.2%; with COLO 205 colon, 127%; in the test on DU-145 prostate it was 111%; in the test with K-562 leukemia, 88%. For the same compound, the growth is 132% with MALME-3M melanoma; 110% in the test on MDA-MB-231 breast; 102% in the test on SF-268 CNS; 98.1% in the test on SF-295 CNS; 100% in the test on SF-539 CNS; 87.7% in the test on UACC-257 melanoma. In addition, in the test on M14 melanoma, the growth was 87.8%.

As to `CCOC(=O)c1ccc(Nc2ccnc(SCC(=O)c3ccc(C#N)cc3)n2)cc1`, the growth was 79.9% with NCI-H23 lung; 61.4% in the test on NCI-H226 lung; 90.5% in the test with NCI-H322M lung; 63.4% with HOP-62 NSCLC; 90.5% in the test on NCI-H460 lung; 105% with HOP-92 NSCLC. In addition, the growth in the test with NCI-H522 lung is 27%; in the test with A549/ATCC NSCLC, 60.6%; in the test with 786-0 renal, 78.4%; with COLO 205 colon, 70.8%; with DU-145 prostate, 79.4%; in the test with K-562 leukemia, 50.6%. The growth in the test on MALME-3M melanoma is 80.9%; in the test on MDA-MB-231 breast it was 81.2%; in the test with SF-268 CNS, 78%; in the test on SF-295 CNS it was 76.2%; in the test with SF-539 CNS, 83%; in the test with UACC-257 melanoma, 77.7%. The growth in the test with M14 melanoma was 50.5%.

For the compound `Cc1cc2nc(-c3ccccc3)c(-c3ccccc3)nc2cc1C`, the growth in the test on NCI-H23 lung was 98.2%; in the test with NCI-H226 lung, 94.9%; in the test with NCI-H322M lung it was 112%; in the test with HOP-62 NSCLC, 111%; in the test with NCI-H460 lung, 102%; with HOP-92 NSCLC it was 89.6%. Also, the growth in the test on NCI-H522 lung was 94.9%; in the test on A549/ATCC NSCLC, 97.9%; in the test with 786-0 renal, 95.4%; with COLO 205 colon, 119%; with DU-145 prostate it was 112%; in the test with MALME-3M melanoma, 113%. Moreover, the growth in the test on MDA-MB-231 breast is 94.5%; with RXF 393 renal it was 111%; in the test with SF-268 CNS it was 116%; in the test with SF-295 CNS it was 90%; with SF-539 CNS, 109%; with UACC-257 melanoma, 117%. The growth with M14 melanoma was 113%.

As for `CCC(=O)c1ccc(O)c(OC)c1`, the growth in the test with NCI-H23 lung is 96.1%; with NCI-H226 lung, 72.4%; in the test with NCI-H322M lung it was 106%; in the test with HOP-62 NSCLC, 104%; with NCI-H460 lung, 104%; in the test on HOP-92 NSCLC, 82.6%. The growth in the test on NCI-H522 lung was 88.2%; in the test on A549/ATCC NSCLC, 86.5%; in the test with 786-0 renal, 4.29% (active); in the test with COLO 205 colon it was 120%; in the test on DU-145 prostate, 113%; with MALME-3M melanoma, 104%. In addition, the growth is 92% with MDA-MB-231 breast; 111% in the test on RXF 393 renal; 104% in the test with SF-268 CNS; 105% in the test on SF-295 CNS; 111% in the test on SF-539 CNS; 85.7% in the test with UACC-257 melanoma. The growth in the test with M14 melanoma was 101%.

For the compound `COc1cccc(CCC(=O)c2cc3c(N)c(C(=O)Nc4cccc(Cl)c4C)sc3nc2C)c1`, the growth with NCI-H23 lung was 37.4%; in the test on NCI-H226 lung, 45.7%; with NCI-H322M lung, 43.6%; in the test on HOP-62 NSCLC, 36.4%; in the test with NCI-H460 lung it was 7.76% (active); with HOP-92 NSCLC, 48%. Besides, the growth in the test on NCI-H522 lung was 12.1%; in the test on A549/ATCC NSCLC, 27.3%; in the test with 786-0 renal, 25.9%; in the test with COLO 205 colon, 7.16% (active); in the test with DU-145 prostate, 13.8%; with K-562 leukemia, 7.49% (active). In addition, the growth was 41.3% in the test on MALME-3M melanoma; 16.9% in the test on MDA-MB-231 breast; 37.3% in the test on SF-268 CNS; 2.95% (active) in the test with SF-295 CNS; -41.6% (active) in the test with SF-539 CNS; 65.1% with UACC-257 melanoma. Also, the growth in the test with M14 melanoma is 16.4%.

Consider `NS(=O)(=O)c1cccc(NC(=O)C(=O)C2C(=O)Nc3ccccc32)c1` (configuration not stated), for which the growth is 95.3% with NCI-H23 lung; 95.9% in the test on NCI-H226 lung; 121% in the test on NCI-H322M lung; 90.2% in the test with HOP-62 NSCLC; 106% with NCI-H460 lung; 74.6% in the test with HOP-92 NSCLC. In addition, the growth in the test with NCI-H522 lung is 102%; in the test on A549/ATCC NSCLC, 103%; in the test with 786-0 renal, 114%; in the test on COLO 205 colon, 123%; in the test with DU-145 prostate, 107%; with K-562 leukemia, 109%. The growth in the test with MALME-3M melanoma is 102%; in the test on MDA-MB-231 breast it was 95.7%; with SF-268 CNS it was 105%; in the test with SF-295 CNS it was 94.2%; with SF-539 CNS it was 101%; with UACC-257 melanoma it was 100%. For the same compound, the growth with M14 melanoma was 99.1%.
